For 14 molecules, growth inhibition results are on record in PubChem BioAssay (NCI).

This test in a line: NCI Yeast Anticancer Drug Screen. Data for the cln2 rad14 strain (AID 165).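 Note: 0% = growth equal to vehicle treated cultures.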 Conditions: S. cerevisiae cln2 rad14 strain, active compounds read high. As for the experimental part: Growth inhibition of yeast strains with defined genetic alterations is measured as a screen for potential anti-cancer activity. Selected strains with alterations in DNA damage repair or cell cycle control were exposed to compounds and growth inhibition was measured relative to vehicle treated controls. The strain used in this assay is cln2 rad14

Setting [1] is: at 5.0 µM (retest, dose inferred, filed as 0.5).
[2] abbreviates: at 50.0 µM (retest, dose inferred, filed as 5.0).

This is part of a sample that, as a whole, favours compounds with a hit. Of some 79,000 tested, about 15% had one in any assay. Values without a mark were called inactive. Calls of active or inactive are those of the source. Cut-off read from the data, not from the text of the source: active = growth inhibition above about 70%; inactive = the rest.

For `Cc1cc(Cl)ccc1N1C(=O)C(=O)C(c2nc3ccccc3o2)C(=O)C1=O`, the growth inhibition is, setting by setting: under setting [1], 31%; under setting [2], 98% (active); (at 50.0 µM) 79.9% (active).

`COc1cc(/C=N/NC(=S)Nc2ccccc2)ccc1O`: the growth inhibition under setting [1] was -31%, the growth inhibition under setting [2] is 9% and the growth inhibition (at 50.0 µM) was -23.4%.

For `COc1ccc2[nH]c3ccc4cc[n+](CCN5CCC(C6CCN(CC[n+]7ccc8ccc9[nH]c%10ccc(OC)cc%10c9c8c7)CC6)CC5)cc4c3c2c1`, the growth inhibition was 34% under setting [1], 96% (active) under setting [2] and 91.1% (active) (at 50.0 µM).

With `O=C1OC(=O)c2ccc([N+](=O)[O-])c3cccc1c23`, the growth inhibition was 3% under setting [1], 14% under setting [2] and 26.4% (at 50.0 µM).

With `Nc1cccc2c1[nH]c(=O)c1ccccc12`, the growth inhibition was -4% under setting [1], 40% under setting [2] and 77.9% (active) (at 50.0 µM).

In the case of `CO/C(=N\N=C(/c1ccccc1)C(F)(F)F)c1ccncc1`, the growth inhibition runs as follows: under setting [1], 25%; under setting [2], 52%; (at 50.0 µM) 44.5%.

For the molecule `O=C1OC(c2ccc(O)cc2)Sc2ccccc21` (configuration not stated), the growth inhibition was 3% under setting [1], 24% under setting [2] and -22.5% (at 50.0 µM).

In the case of `CCCCC1C(=O)N2c3ccccc3-c3ccccc3N2C1=O`, the growth inhibition runs as follows: under setting [1], -4%; under setting [2], 8%; (at 50.0 µM) 14.8%.

With `CC1(C)OC(C(COC(=O)c2ccc([N+](=O)[O-])cc2)OS(=O)(=O)c2ccc([N+](=O)[O-])cc2)C(C(SCc2ccccc2)SCc2ccccc2)O1` (configuration not stated), the growth inhibition by setting is: under setting [1], -9%; under setting [2], 92% (active); (at 50.0 µM) 7.75%.

In the case of `COc1cc(OC)c(/C=C\c2ccnc3ccccc23)c(OC)c1`, the growth inhibition was 19% under setting [1], 55% under setting [2] and 37.5% (at 50.0 µM).

`COC(=O)c1nc(=S)[nH]c(C(=O)OC)c1C(=O)c1ccc(O)c(OC)c1`: the growth inhibition is -4% under setting [1], 90% (active) under setting [2] and 47% (at 50.0 µM).

For `CC(=O)N(C1=C(Cl)C(=O)c2ccccc2C1=O)c1ccc(F)cc1`, the growth inhibition was 13% under setting [1], 98% (active) under setting [2] and 94.4% (active) (at 50.0 µM).

With `[N-]=[N+]=CC(=O)c1ccc(C(=O)C=[N+]=[N-])cc1`, the growth inhibition by setting is: under setting [1], 8%; under setting [2], 98% (active); (at 50.0 µM) 98.7% (active).

For the molecule `Cc1cc2c(C(C)C)c(O)c(O)c(C=Nc3ccc(C(=O)O)cc3)c2c(O)c1-c1c(C)cc2c(C(C)C)c(O)c(O)c(C=Nc3ccc(C(=O)O)cc3)c2c1O`, the growth inhibition was -3% under setting [1], 95% (active) under setting [2] and 73.3% (active) (at 50.0 µM).
